This passage reports Percent Effect results from ChEMBL document CHEMBL3988442, “University of Dundee, Small-Polar-MMV Screening Library” (2021).

The structures appear in SMILES notation. For some assays here: Measured potencies and affinities stand elsewhere.

Set-up in all cases: scale not given: direction of the effect not stated beside the values
The target of assay [1] is Protein translocase subunit SecA (Escherichia coli (strain K12)) (UniProt P10408). Briefly: Assay to Identify E. coli SecA ATPase Inhibitors. The class given is functional. To be noted: 30 µM.
Sequence of Protein translocase subunit SecA (Escherichia coli (strain K12)) (P10408 whole entry): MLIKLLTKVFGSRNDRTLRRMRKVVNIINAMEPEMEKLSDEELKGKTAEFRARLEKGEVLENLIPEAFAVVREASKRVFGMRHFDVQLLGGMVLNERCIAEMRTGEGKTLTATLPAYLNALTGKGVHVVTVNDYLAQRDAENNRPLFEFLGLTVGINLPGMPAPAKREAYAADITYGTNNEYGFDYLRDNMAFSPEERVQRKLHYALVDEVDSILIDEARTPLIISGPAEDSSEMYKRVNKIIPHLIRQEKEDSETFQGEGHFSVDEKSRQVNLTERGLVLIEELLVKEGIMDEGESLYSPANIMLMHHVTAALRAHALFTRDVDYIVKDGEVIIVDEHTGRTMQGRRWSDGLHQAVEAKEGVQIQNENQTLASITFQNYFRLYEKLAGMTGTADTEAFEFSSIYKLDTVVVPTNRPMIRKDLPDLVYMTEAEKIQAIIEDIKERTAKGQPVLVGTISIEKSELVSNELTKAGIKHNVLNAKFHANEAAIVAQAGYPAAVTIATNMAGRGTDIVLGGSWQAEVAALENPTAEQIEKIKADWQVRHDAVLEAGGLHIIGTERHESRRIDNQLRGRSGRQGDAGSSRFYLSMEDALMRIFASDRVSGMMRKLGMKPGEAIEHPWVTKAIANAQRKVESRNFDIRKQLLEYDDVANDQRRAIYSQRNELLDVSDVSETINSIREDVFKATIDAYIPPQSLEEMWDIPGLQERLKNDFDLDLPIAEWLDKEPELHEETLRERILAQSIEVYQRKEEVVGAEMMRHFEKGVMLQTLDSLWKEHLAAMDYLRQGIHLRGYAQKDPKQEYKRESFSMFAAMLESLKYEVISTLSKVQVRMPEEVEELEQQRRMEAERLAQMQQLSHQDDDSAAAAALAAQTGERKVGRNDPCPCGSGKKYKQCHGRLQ
Assay [2] addresses T1, Ubiquitin-activating enzyme e1, putative (Leishmania donovani (strain BPK282A1)) (UniProt E9BSI1).
T1 sequence (whole entry): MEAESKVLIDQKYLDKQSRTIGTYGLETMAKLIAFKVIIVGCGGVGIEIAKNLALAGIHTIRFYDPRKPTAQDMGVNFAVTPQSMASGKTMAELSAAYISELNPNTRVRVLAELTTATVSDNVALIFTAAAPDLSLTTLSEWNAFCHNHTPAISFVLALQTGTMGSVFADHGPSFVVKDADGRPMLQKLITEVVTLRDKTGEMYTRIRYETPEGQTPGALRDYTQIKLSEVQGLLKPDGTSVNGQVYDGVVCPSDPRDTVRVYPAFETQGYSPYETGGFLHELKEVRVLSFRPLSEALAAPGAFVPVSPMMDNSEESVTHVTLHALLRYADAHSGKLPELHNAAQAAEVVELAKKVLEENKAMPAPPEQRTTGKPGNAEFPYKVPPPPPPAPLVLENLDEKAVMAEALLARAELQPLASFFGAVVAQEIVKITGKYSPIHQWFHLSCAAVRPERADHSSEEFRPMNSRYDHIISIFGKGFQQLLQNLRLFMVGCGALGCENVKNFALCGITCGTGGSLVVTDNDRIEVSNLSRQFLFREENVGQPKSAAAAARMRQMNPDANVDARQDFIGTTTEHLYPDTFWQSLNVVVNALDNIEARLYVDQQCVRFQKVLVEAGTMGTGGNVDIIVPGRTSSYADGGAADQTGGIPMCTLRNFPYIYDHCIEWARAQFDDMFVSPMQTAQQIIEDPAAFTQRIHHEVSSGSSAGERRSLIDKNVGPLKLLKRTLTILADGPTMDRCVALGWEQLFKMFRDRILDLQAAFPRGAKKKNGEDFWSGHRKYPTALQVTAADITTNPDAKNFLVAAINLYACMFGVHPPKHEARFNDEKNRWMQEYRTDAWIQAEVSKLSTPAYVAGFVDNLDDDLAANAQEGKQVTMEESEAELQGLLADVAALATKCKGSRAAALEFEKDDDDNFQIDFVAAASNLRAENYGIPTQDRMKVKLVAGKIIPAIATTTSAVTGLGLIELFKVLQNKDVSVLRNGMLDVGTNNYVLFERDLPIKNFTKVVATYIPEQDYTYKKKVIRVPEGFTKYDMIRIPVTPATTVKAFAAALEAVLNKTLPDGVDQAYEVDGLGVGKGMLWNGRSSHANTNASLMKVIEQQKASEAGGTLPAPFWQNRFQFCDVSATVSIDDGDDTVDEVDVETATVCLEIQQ
Description: Leishmania donovani Ubiquitin Activating Enzyme (LdE1). In kind it is functional. The following applies: 30 µM.

Assay [3] deals with Sialic acid-binding Ig-like lectin 9 (Homo sapiens) (UniProt Q9Y336). Description: Hs-Siglec9 ALPHAscreen SOP 20170721. To be noted: 10 µM. On the technique in general: In Alpha technology, singlet oxygen from a donor bead excites a nearby acceptor bead.
Sequence of Sialic acid-binding Ig-like lectin 9 (Homo sapiens) (Q9Y336 whole entry): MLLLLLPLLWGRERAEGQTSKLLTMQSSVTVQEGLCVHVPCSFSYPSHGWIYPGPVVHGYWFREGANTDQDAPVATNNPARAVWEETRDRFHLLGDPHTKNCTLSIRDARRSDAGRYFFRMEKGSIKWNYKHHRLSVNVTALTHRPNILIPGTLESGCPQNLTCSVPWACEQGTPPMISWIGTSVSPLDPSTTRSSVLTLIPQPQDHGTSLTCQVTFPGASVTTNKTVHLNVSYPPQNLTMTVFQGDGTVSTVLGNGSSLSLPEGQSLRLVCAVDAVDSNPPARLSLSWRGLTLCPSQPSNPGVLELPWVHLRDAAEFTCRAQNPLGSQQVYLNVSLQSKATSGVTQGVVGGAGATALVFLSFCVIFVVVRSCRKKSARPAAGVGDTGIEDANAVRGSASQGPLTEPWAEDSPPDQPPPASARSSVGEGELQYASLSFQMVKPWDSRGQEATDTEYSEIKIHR
A further assay has as its system Trypanosoma cruzi. Briefly: Trypanosoma cruzi phosphomannomutase and mannose-1-phosphate guanylyltransferase assay. The class given is functional. The following applies: 10 µM.
Assay [4] addresses T2, Arginase-2, mitochondrial (Homo sapiens) (UniProt P78540).
T2 sequence (whole entry): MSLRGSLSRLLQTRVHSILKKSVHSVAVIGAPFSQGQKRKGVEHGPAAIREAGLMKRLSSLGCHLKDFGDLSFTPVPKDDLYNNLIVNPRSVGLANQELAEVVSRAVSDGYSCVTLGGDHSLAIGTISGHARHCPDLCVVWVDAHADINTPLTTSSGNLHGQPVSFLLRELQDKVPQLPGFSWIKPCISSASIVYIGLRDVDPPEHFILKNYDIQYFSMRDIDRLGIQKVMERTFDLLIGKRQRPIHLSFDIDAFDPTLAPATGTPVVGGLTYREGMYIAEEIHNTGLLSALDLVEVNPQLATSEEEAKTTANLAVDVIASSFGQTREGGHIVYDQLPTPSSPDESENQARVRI
Description: in vitro enzyme assay to detect the production of urea directly proportional to the activity of Arginase II. Further: in the data most compounds retested in dose-response had high values. The class given is functional. To be noted: 33.3 µM.

For assay [5], the target named is T3, Proteasome subunit beta (Trypanosoma cruzi) (UniProt O96673).
T3 sequence (whole entry): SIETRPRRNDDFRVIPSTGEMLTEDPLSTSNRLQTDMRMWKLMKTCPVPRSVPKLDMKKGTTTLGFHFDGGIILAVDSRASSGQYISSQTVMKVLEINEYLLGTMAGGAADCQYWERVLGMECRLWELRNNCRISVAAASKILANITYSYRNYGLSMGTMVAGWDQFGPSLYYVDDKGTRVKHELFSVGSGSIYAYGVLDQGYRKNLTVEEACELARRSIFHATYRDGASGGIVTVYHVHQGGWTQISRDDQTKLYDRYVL
Description: Trypanosoma cruzi proteasome chymotrypsin-like activity (TcProtChymo) assay. Further: in the data most compounds retested in dose-response had high values. The class given is functional. The following applies: 9.37 µM.

The species entered for another assay is Homo sapiens. Description: To identify inhibition of the IFN signalling (Jak-Stat) pathway via expression of an eGFP reporter gene under the control of an IFN-stimulated response element (ISRE) containing MxA promoter. In kind it is functional. The following applies: 30 µM. In general terms: A reporter such as luciferase makes a cellular process visible.
Assay [6] addresses T4, Tyrosyl-tRNA synthetase, putative (Trypanosoma cruzi (strain CL Brener)) (UniProt Q4DSP6).
T4 sequence (whole entry): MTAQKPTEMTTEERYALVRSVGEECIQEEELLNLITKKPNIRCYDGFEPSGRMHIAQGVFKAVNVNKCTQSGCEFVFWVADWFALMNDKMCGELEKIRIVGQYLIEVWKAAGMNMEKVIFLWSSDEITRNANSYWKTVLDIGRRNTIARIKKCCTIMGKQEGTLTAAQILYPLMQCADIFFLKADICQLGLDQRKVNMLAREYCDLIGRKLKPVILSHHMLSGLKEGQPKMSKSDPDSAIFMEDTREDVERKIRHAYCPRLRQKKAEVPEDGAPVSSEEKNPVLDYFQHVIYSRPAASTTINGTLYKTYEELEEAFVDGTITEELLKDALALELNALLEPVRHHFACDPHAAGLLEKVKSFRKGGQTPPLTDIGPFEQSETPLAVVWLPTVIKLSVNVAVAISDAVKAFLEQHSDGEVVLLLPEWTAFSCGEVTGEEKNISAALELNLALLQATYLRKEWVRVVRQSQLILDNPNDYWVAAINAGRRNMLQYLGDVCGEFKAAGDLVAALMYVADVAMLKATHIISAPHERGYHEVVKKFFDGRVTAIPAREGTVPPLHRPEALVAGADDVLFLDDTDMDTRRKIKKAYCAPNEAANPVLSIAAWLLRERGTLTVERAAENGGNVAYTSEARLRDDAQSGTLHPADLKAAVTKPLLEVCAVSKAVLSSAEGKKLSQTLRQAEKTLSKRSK
Description: Trypanosoma cruzi tyrosyl tRNA synthetase (TcYRS) _High Tyrosine SOP. Further: in the data most compounds retested in dose-response had high values. To be noted: 30 µM. The class given is functional.

Assay [7] addresses T4, Tyrosyl-tRNA synthetase, putative (Trypanosoma cruzi (strain CL Brener)). Description: Trypanosoma cruzi tyrosyl tRNA synthetase (TcYRS) SOP. In kind it is functional. To be noted: 30 µM.
Assay [8] concerns the target Chromo domain-containing protein 1 (Saccharomyces cerevisiae (strain ATCC 204508 / S288c) (Baker's yeast)) (UniProt P32657). Description: ScCHD-1 Enzyme Inhibition Assay. Further: in the data most compounds retested in dose-response had high values. In kind it is functional. The following applies: 30 µM.

Sequence of Chromo domain-containing protein 1 (Saccharomyces cerevisiae (strain ATCC 204508 / S288c) (Baker's yeast)) (P32657 whole entry, the tested form may be a part): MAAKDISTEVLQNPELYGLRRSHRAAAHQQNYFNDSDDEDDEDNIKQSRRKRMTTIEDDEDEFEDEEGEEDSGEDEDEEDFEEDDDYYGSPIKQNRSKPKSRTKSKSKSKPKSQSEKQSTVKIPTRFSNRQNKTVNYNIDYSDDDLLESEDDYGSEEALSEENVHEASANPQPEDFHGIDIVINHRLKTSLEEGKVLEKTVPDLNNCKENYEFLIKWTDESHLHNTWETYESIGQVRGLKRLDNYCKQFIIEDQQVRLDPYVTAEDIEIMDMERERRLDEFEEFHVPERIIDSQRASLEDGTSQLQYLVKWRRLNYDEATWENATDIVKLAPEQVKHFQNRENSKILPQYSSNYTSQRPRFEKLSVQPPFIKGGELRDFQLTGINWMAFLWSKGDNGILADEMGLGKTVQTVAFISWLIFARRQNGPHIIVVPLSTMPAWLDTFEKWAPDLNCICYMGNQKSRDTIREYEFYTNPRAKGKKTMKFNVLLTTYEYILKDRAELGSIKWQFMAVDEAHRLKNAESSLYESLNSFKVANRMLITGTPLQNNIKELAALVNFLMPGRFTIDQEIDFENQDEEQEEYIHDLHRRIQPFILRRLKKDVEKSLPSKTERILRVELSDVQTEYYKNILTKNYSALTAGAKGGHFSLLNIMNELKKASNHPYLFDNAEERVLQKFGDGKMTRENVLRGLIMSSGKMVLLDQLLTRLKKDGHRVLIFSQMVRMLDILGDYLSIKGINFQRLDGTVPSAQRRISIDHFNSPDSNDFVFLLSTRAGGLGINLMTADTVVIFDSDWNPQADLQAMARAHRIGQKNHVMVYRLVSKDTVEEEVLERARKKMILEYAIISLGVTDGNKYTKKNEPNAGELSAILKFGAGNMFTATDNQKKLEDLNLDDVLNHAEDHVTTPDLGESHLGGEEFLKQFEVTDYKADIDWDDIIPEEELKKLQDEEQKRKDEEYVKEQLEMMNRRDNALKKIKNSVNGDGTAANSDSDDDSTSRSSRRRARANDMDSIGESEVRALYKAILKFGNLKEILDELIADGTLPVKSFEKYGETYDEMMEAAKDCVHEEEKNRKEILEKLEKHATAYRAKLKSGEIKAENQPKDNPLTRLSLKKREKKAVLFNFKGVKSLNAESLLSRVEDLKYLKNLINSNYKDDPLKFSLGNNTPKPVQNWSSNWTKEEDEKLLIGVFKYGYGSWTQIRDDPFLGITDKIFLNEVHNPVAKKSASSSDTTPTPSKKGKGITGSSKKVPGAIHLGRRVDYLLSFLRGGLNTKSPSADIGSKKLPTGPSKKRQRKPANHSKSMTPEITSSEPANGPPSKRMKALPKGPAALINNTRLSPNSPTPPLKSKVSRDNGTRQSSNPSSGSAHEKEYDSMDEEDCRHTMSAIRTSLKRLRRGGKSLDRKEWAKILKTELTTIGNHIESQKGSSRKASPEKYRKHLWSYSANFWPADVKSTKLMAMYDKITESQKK

Turning to `CCc1cnc(CN2CCC(N(C)Cc3noc(C4CC4)n3)C2)o1` (stereo not given), the Percent Effect in [1] is -3.48%; in assay [2] it was 0%; in assay [3] it was -1.21%; with Trypanosoma cruzi, -2.24%; in [4], 4.3%; in assay [5], 0.175%. The Percent Effect in the assay filed under Homo sapiens was 5.76%; in assay [6], 0.98%; in assay [7] it was -2.35%; in assay [8] it was 0.446%.
Take `Cc1nc(CN2CCC(N(C)Cc3noc(C4CC4)n3)C2)oc1C` (stereo not given): the Percent Effect in [1] is 0.865%; in [2], 18.2%; in [3], 0.312%; in the assay on Trypanosoma cruzi, 1.31%; in assay [4] it was 0.205%; in assay [5] it was 18.8%. In addition, the Percent Effect in the assay filed under Homo sapiens is 12.6%; in assay [6], 12.8%; in assay [7] it was 28.2%; in assay [8], -10.9%.
For `Cc1nc(CN2CCCC(CCc3ccc(F)cc3F)C2)c[nH]1` (stereo not given), the Percent Effect was -4.78% in assay [1]; -2.7% in assay [2]; 37.1% in assay [3]; 4.75% in the assay on Trypanosoma cruzi; 1.05% in [4]; 3.94% in assay [5]. For the same molecule, the Percent Effect in the assay filed under Homo sapiens was -3.62%; in [6] it was 2.66%; in assay [7] it was 7.32%; in [8] it was -1.62%.
In the case of `COC[C@@H]1CC[C@H]2[C@H](CCN2S(=O)(=O)c2ccc(F)cc2)O1`, the Percent Effect in [1] is -2.35%; in assay [2] it was 6.49%; in [3] it was -4.91%; in the assay on Trypanosoma cruzi, -3.02%; in [4], -0.405%; in [5], 12.1%. Also, the Percent Effect in the assay filed under Homo sapiens is 11.2%; in assay [6], 4.74%; in [7] it was 7.69%; in assay [8] it was -2.82%.
For the molecule `Cc1cc(C2CCCN2Cc2cc(=O)n(C)c(=O)n2C)on1` (stereo not given), the Percent Effect was -4.6% in [1]; 2.67% in assay [2]; 1.58% in [3]; 3.21% with Trypanosoma cruzi; 0.444% in assay [4]; 1.27% in assay [5]. Moreover, the Percent Effect in the assay filed under Homo sapiens was 14.5%; in assay [6] it was 2.63%; in [7], 5.13%; in assay [8], -4.48%.
Regarding `CC1CCN(C(=O)c2cccc3ncccc23)CC1`, the Percent Effect in assay [1] is -2.07%; in assay [2], -5.33%; in assay [3], 1.04%; in the assay on Trypanosoma cruzi it was -1.21%; in assay [4], -1.33%; in [5], 3.48%. In addition, the Percent Effect was determined as 19% in the assay listed under Homo sapiens, 4.74% in assay [6], 7.69% in assay [7] and 1.83% in [8].
Turning to `Cc1noc(C)c1C(=O)NCc1ccc(N2CCOC(C)C2)nc1` (stereo not given), the Percent Effect was -2.58% in assay [1]; 21.3% in assay [2]; -1.63% in [3]; -0.402% in the assay on Trypanosoma cruzi; -0.887% in assay [4]; 12.5% in assay [5]. Also, the Percent Effect in the assay filed under Homo sapiens is 9.59%; in assay [6], 2.63%; in [7], 15.4%; in [8], -13.6%.
Turning to `CCn1cc(S(=O)(=O)N(C)Cc2c(Br)cnn2CC)c(C)n1`, the Percent Effect is 8.78% in [1]; 12% in assay [2]; -0.969% in assay [3]; -3.55% in the assay on Trypanosoma cruzi; 3.54% in [4]; 16.6% in assay [5]. The Percent Effect in the assay filed under Homo sapiens is 20.6%; in [6], 3.17%; in [7], 7.5%; in assay [8], -17.9%.
Turning to `Cc1nc(CN2CCCC(CCNS(C)(=O)=O)C2)c[nH]1` (stereo not given), the Percent Effect is -6.15% in assay [1]; 0% in [2]; 1.08% in [3]; -0.873% with Trypanosoma cruzi; 3.85% in assay [4]; 1.71% in assay [5]. Moreover, the Percent Effect is 7.77% in the assay filed under Homo sapiens, 3.72% in assay [6], 9.76% in assay [7] and -0.429% in assay [8].
In the case of `CCn1cc(CN(C)S(=O)(=O)c2cnn(CC)c2C)c(C)n1`, the Percent Effect in assay [1] is 39.4%; in assay [2], 14.7%; in assay [3], -2.08%; with Trypanosoma cruzi it was -0.986%; in [4], 3.1%; in assay [5], 15.3%. In addition, the Percent Effect in the assay listed under Homo sapiens was 39.3%; in assay [6], 2.12%; in assay [7], 10%; in assay [8], -20.5%.
On to `CCC(CC)C(=O)N1CCC2(C1)CN(c1ccccc1)C(=O)CN2C` (stereo not given), for which the Percent Effect in assay [1] was -1.78%; in assay [2] it was 3.9%; in assay [3] it was -5.2%; in the assay on Trypanosoma cruzi, -8.08%; in assay [4] it was 4.86%; in assay [5], 14.7%. Moreover, the Percent Effect is -19.6% in the assay listed under Homo sapiens, 5.79% in assay [6], 0% in assay [7] and -2.51% in assay [8].
